# This is a sample that favours compounds with a hit; in the whole collection about 0.47% have one here.
# AID inhibitor: activation induced cytidine deaminase inhibition | Q9GZX7 | AID deamination FRET fluorescence, UDG-coupled, 4 h | Potency, µM (top dose mostly 115 µM), actives largely listed as inhibitors | 0.32% of 91,000 active | AID 1347428; further: nearly all actives have a fitted effect of over 25% in size
# Target sequence (Q9GZX7 whole entry, looked up): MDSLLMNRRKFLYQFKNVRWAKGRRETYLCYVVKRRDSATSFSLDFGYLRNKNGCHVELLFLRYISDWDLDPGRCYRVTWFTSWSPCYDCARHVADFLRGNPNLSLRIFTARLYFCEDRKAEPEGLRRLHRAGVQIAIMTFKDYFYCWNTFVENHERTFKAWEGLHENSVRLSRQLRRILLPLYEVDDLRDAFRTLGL
# UDG counterscr: blocks uracil-DNA glycosylase in AID counter-screen | 0.14% of 91,000 active | Potency, µM (doses to about 115 µM), for inactives: top-dose activity change, negative = inhibition, actives largely listed as inhibitors | FRET deamination/UDG coupled assay, UDG read, 4 h; further: nearly all actives have a fitted effect of over 65% in size
# Active calls of the source: *; i = inactive; ? = inconclusive; [ ] = dose if it differs, or a comment. The call rests on the fitted dose curve; in most records, active means well fitted curve in the direction sought with a large enough effect; inconclusive means small, poorly fitted or top-dose-only effect, or another doubt; inactive means no such curve, though single readings can be large; an effect the other way counts as inactive or inconclusive. On the % scale 0 is the no-effect control and ±100 the full control effect; potency means the concentration at half of the fitted maximal effect.
SMILES,AID inhibitor,UDG counterscr
OCC1O[C@H]([S-])[C@H](O)[C@@H](O)[C@@H]1O.[Au+] (stereo not given in full),25µM*,3%
Cc1cccc(-n2cc(-c3ccccc3)c3c(N4CCC(C)CC4)ncnc32)c1,?,-4%[57.5 µM]
CCc1ccc(CN(Cc2ccco2)C(=O)c2ccc(OC)cc2)cc1,40µM*,-9%[57.5 µM]
COc1cccc(OC)c1C(=O)Nc1cccc2ncccc12,i,-6%
COc1ccc(-c2nc(CN3CCC(C(=O)NCc4ccc(C)cc4)CC3)c(C)o2)cc1OC,i,?
CCCOc1ccc(-c2cc(C(F)(F)F)c(C#N)c(SCCC(=O)O)n2)cc1,79µM*,-21%
COc1cc(/C=C(/C#N)C(=O)Nc2ccccc2C(F)(F)F)ccc1OCc1ccc(F)cc1,i,2%
CCc1ccc(OCCCSc2nc(-c3ccc(C(C)(C)C)cc3)nc3cc(=O)[nH]n23)cc1,79µM*,-22%
CCOC(=O)c1ccc(NC(=O)COC(=O)c2cn(CC)c3nc(C)ccc3c2=O)cc1,i,0%
Cc1nc(-c2ccncc2)[nH]c(=O)c1CC(=O)N(C)C1CCCCC1,28µM*,3%
COc1ccc(CNC(=O)c2cnc3ccccc3n2)cc1,i,3%
CC(C)Oc1ccc(C(=O)NCCc2csc(-c3cccc(F)c3)n2)cc1,45µM*,0%
Cc1ccc(NC(=O)c2c(C)nc3sc(C(=O)Nc4ccc(F)cc4)c(N)c3c2-c2ccc(Cl)cc2)c(C)c1,32µM*,89µM*
CCN1C(C(=O)c2ccccc2)=C(OC(=O)c2ccccc2OC)c2ccccc2S1(=O)=O,i,5%
O=C(Nc1ccc(C(F)(F)F)cc1)C1CC=CCC1 (stereo not given),i,0%
CCCN(CCC)CC(O)Cn1cc(/C=C/C(=O)c2ccc(C)cc2)c2ccccc21 (stereo not given),35µM*,-15%
CCOc1ccc(-c2cccc(NS(=O)(=O)c3ccc(C)s3)c2)nn1,i,10%
Cc1ccc(CNC(=O)c2ccc(-c3nc(CS(=O)c4ccccc4)c(C)o3)cc2)cc1 (stereo not given),i,-29%
CC(C)Cn1cnc2c1c(=O)n(CC(=O)Nc1ccc3c(c1)OCCO3)c(=O)n2Cc1ccccc1,i,8%
CC(C)(C)c1ccc(C2Sc3ccccc3NC3=C2C(=O)c2ccccc23)cc1 (stereo not given),i,89µM*
CC(=O)N1CCN(c2ncnc3c2c(-c2ccccc2)cn3-c2cccc(C)c2)CC1,?,79µM*
CCOc1ccc(-c2nc(C#N)c(NCCN3CCOCC3)o2)cc1,i,-5%
O=C(Nc1cccc2cccnc12)C(c1ccccc1)c1ccccc1,i,89µM*
Cc1ccc(S(=O)(=O)Cc2ccc(C(=O)N3CCN(c4cccc(C)c4C)CC3)o2)cc1,?,-12%
CCCc1cc(C(=O)Nc2ccc(F)c(Cl)c2)no1,i,2%
SMILES,AID inhibitor,UDG counterscr
O=C(O)c1c(-c2ccccc2)oc2ccc(OCc3c(F)cccc3Cl)cc12,79µM*,-16%
CCc1ccccc1NC(=O)CCc1ncc(-c2ccc(F)cc2F)o1,i,8%
C=Cc1ccc(CSc2nc(-c3ccc(C)cc3)nc3c2Cc2c(CO)cnc(C)c2O3)cc1,32µM*,6%
CN(C)C(=O)COC(=O)c1cc(-c2cccs2)nc2ccccc12,i,3%
COc1cc2c(=O)c(C(=O)c3ccc(C)c(C)c3)cn(Cc3ccccc3)c2cc1OC,?,-11%
COc1ccc(-c2cc(=O)n3[nH]c(C)nc3n2)cc1,i,-1%
Cc1ccc(CSc2nnnn2-c2c(C)n(C)n(-c3ccccc3)c2=O)cc1,i,0%
Cc1cccc(-n2nnnc2C2(N3CCCC3)CCCC2)c1,i,0%
Cc1ccc(C)c(C(=O)CSc2nc(-c3ccccc3)nc3c2CCCC3)c1,i,0%
O=C(NCc1ccco1)c1ccc2c(c1)N(Cc1ccccc1F)C(=O)c1ccccc1S2(=O)=O,i,-4%
OCCNc1nc(Nc2cccc(Cl)c2)nc2nccnc12,79µM*,1%
CCOc1ccc(NC(=O)c2noc3c2CSc2ccccc2-3)cc1,i,1%[57.5 µM]
O=C(Nc1cccc(C(=O)Nc2ccc(S(=O)(=O)O)c3cc(S(=O)(=O)O)cc(S(=O)(=O)O)c23)c1)Nc1cccc(C(=O)Nc2ccc(S(=O)(=O)O)c3cc(S(=O)(=O)O)cc(S(=O)(=O)O)c23)c1,50µM*,-8%
COc1ccc2[nH]c(C)c(C(=O)CN3CCC(C)CC3)c2c1,i,0%
Cc1ccc(CSC2=Nc3ccccc3C3=NC(CCC(=O)NCc4cccs4)C(=O)N23)cc1 (stereo not given),89µM*,-1%
COc1cccc(C(=O)N(Cc2ccc(C)o2)C2CCS(=O)(=O)C2)c1 (stereo not given),i,6%
CCN(CC)S(=O)(=O)c1ccc(NS(=O)(=O)c2ccc(C)cc2)cc1,i,-7%
Cc1ccc(Cl)cc1N1CCN(C(=O)Cn2cnc3nc4c(cc3c2=O)CCCC4)CC1,40µM*,?
COCCCNC(=O)CSc1nc2ccccc2c(=O)n1Cc1ccco1,i,-17%
COc1cccc(-c2cc(C(=O)O)c3cc(C)ccc3n2)c1,i,-5%
FC(F)(F)c1ccccc1/C=N/Nc1ccc(Cl)c(Cl)c1,i,-7%
COc1ccccc1OCCCSc1nc(-c2ccc(C(C)(C)C)cc2)nc2cc(=O)[nH]n12,?,1%
COc1ccc2c(C)cc(SCC(=O)N3CCCC3)nc2c1,i,1%
Cc1cccc(Cn2c(-c3ccccc3)nc3ccccc32)c1,?,-19%[57.5 µM]
Cc1cccc(N2CCN(C(=O)c3ccc(NC(=O)c4nsc5ccccc45)cc3)CC2)c1C,?,-9%
SMILES,AID inhibitor,UDG counterscr
CSc1ncc(Cl)c(C(=O)Nc2c(C(=O)Nc3cccc(Cl)c3)oc3ccccc23)n1,i,-6%
Clc1ccccc1-c1nc(N2CCCCC2)c2ccccc2n1,i,-5%
COc1ccccc1N1CCN(C(=O)c2cn(CC(C)C)c(=O)c3c2c2ccccc2n3C)CC1,i,-5%
O=C(c1cccn2c(=O)c3cc(Cl)ccc3nc12)N1CCN(c2ccccc2F)CC1,i,79µM*
CC(C)c1ccc(Nc2ncnc3onc(-c4ccc(F)cc4)c23)cc1,?,89µM*
COc1ccccc1-n1c(SCC(N)=O)nc2c(c1=O)C1(CCCCC1)Cc1ccccc1-2,i,-11%
O=C(Nc1nonc1-c1ccc2c(c1)CCCC2)c1cc(=O)c2ccc(Br)cc2o1,20µM*,16%
COc1ccc(C(=O)Nc2nc3nc(C)c(Cl)c(=O)n3[nH]2)cc1,i,-5%
Cc1noc2ncnc(Nc3ccc(F)cc3)c12,i,-13%
CCCCN(CC)CCNC(=O)c1cc2c(-c3ccc(Cl)cc3)nn(C)c2s1,89µM*,-29%
COc1ccc(OC)c(C2C(C(=O)Nc3ccccc3OC)=C(C)Nc3c(C(=O)Nc4ccc(F)cc4)cnn32)c1 (stereo not given),18µM*,-15%
COc1cccc(-c2cc(C(F)(F)F)nc(NCc3ccc(F)cc3)n2)c1,?,-16%
Cc1ccc(-c2nc3c(c(SCC(=O)N(C)c4ccccc4)n2)Cc2c(CO)cnc(C)c2O3)cc1,?,3%
CC(=O)c1ccc(NC(=O)C2(C#N)CCCC2)cc1,i,-9%
Cc1ccccc1/C=C(/C#N)c1nc2ccccc2s1,i,-19%
CCn1nc(C(=O)OC(C)C(=O)NCc2ccco2)c2ccccc2c1=O (stereo not given),i,1%
Cc1cccc(N(CC(=O)NCCc2ccccc2)S(=O)(=O)c2ccccc2)c1C,i,3%[57.5 µM]
COc1ccc(-c2nc3c(c(SCC(=O)Nc4cccc(O)c4)n2)Cc2c(CO)cnc(C)c2O3)cc1,45µM*,-15%
